High-throughput results: PubChem, several laboratories
GLD-1 RNA inh – GLD-1/TGE RNA complex disruptors, primary screen, biochemical, fluorescence polarization. Female germline-specific tumor suppressor gld-1 (Caenorhabditis elegans), Q17339. purified GLD-1 + fluorescein TGE RNA. inhibition, % at 5.96 µM. hit rate 0.44% among 320,000. AID 2280, 2010;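 active means percent inhibition above a per-plate cutoff, the plate mean of test compounds plus 3 SD, cut at about 30% in these data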;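 further: 0% = DMSO wells with GLD-1 and probe and 100% = wells lacking GLD-1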
Mcl1 Bid PPI – Mcl-1/Bid binding inhibitors, primary screen, biochemical, TR-FRET, 1536-well | Induced myeloid leukemia cell differentiation protein Mcl-1 (Homo sapiens), Q07820 | TR-FRET Mcl-1/Bid-Dy647 peptide binding | inhibition, % at 21.7 µM | hit rate 0.97% among 220,000;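 active means compounds that cut the binding signal by more than half at the single screening dose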;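 further: His-tagged Mcl-1 with europium anti-His antibody binding Bid BH3 peptide; 0% = Mcl-1 plus peptide wells and 100% = peptide-only wells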
Target sequence (Q07820 whole entry, looked up): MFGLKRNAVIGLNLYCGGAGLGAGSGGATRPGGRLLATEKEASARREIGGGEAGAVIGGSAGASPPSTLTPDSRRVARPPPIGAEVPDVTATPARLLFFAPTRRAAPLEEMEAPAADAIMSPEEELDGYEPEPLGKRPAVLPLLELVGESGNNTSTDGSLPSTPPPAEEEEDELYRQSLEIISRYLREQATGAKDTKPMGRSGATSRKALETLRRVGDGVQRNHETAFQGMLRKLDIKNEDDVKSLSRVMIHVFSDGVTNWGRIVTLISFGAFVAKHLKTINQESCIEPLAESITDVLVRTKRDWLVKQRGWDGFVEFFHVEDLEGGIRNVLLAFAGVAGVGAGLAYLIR
Mcl1 Noxa PPI – Mcl-1/Noxa binding inhibitors, primary screen, biochemical, TR-FRET, 1536-well; TR-FRET Mcl-1/Noxa peptide binding, 2 h; inhibition, % at 21.7 µM; hit rate 1.5% among 220,000; Induced myeloid leukemia cell differentiation protein Mcl-1 (Homo sapiens), Q07820;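 active means compounds that cut the protein-peptide binding signal by more than 50% relative to plate controls in a single-dose test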;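 further: His-tagged Mcl-1 with rhodamine Noxa BH3 peptide and terbium anti-His antibody; 0% = Mcl-1 plus Noxa peptide wells and 100% = peptide-only wells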
Mcl-1 Bim block – inhibitors of Bim peptide binding to Mcl-1, primary screen, biochemical, bead-based flow cytometry, multiplex; Induced myeloid leukemia cell differentiation protein Mcl-1 (Homo sapiens), Q07820; Bim peptide-Mcl-1 binding; inhibition, % at 10 µM; hit rate 0.1% among 190,000; AID 1009, 2008; in the data active means inhibition above about 40%;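 further: 0% = no compound tracer wells and 100% = peptide blocker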
MCL1 BIM primary – inhibitors of MCL1 binding to BIM-BH3, primary screen, biochemical, fluorescence polarization | Induced myeloid leukemia cell differentiation protein Mcl-1 (Homo sapiens), Q07820 | GST-MCL1 / FITC-Bim-BH3 fluorescence polarization | inhibition, % at 10.9 µM | hit rate 0.68% among 320,000 | AID 2057, 2009;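 active means inhibition above the mean inhibition of all tested compounds plus 3 SD, set per campaign, cut at about 40% in these data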;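 further: 0% = DMSO wells and 100% = unlabeled Bim-BH3 peptide control; higher means more loss of mP so more displacement of Bim peptide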
Bcl-xL primary – inhibitors of human Bcl-xL, primary screen, biochemical, fluorescence polarization, HTS; Bcl-2-like protein 1 (Homo sapiens), Q07817; GST-Bcl-xL / FITC-Bim BH3 peptide fluorescence polarization; inhibition, % at 10.9 µM; hit rate 0.7% among 320,000; AID 2129, 2009;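 active means inhibition above the mean of all tested compounds plus 3 SD, cutoff set per campaign, cut at about 30% in these data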;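 further: 0% = DMSO wells and 100% = unlabeled Bim-BH3 peptide competitor; inhibitors lower millipolarization by displacing the labeled peptide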
Target sequence (Q07817 whole entry, looked up): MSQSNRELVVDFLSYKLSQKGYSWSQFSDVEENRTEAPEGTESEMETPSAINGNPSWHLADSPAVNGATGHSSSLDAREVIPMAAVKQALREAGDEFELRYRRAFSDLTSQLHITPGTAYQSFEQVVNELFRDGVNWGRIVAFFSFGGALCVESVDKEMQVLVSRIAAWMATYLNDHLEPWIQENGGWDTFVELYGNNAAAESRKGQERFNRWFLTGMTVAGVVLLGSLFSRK
Active calls of the source: *; x = no result shown. In the library only some 2.3% were active in any assay of this set; here they are far more common.

SMILES | GLD-1 RNA inh | Mcl1 Bid PPI | Mcl1 Noxa PPI | Mcl-1 Bim block | MCL1 BIM primary | Bcl-xL primary
COc1cc(C(c2nnnn2C2CCCC2)N2CCc3ccccc3C2)ccc1O (stereo not drawn) | 2 | 9 | 77* | 0 | 11 | 5
O=C(Nc1cccc2nsnc12)c1ccc(-c2ccc(Br)cc2)o1 | -5 | 63* | 27 | -1 | -28 | -4
CN(c1ccccc1)c1ccc(/C=C(\CCC(=O)O)c2nc3ccccc3s2)cc1[N+](=O)[O-] | -2 | -41 | 100* | -1 | 22 | 21
O=C(CSc1nnc(-c2ccc(O)cc2)o1)NNC(=O)c1ccncc1 | -1 | x | x | x | -4 | -5
CCN1CCN(c2nc3c(C)cccn3c(=O)c2/C=C(\C#N)C(=O)NC)CC1 | -6 | x | x | x | 9 | 5
O=C1ON=C(c2ccccc2)/C1=C/c1ccc(-c2ccccc2[N+](=O)[O-])o1 | 12 | -11 | 67* | -8 | 29 | 18
O=C(Nc1ccc(O)c(-c2nc3ccccc3s2)c1)c1cc(=O)c2ccccc2o1 | 4 | 52* | 51* | -7 | -5 | 2
Cc1ccc2cccc(Oc3ncnc4scc(-c5ccc(Cl)cc5)c34)c2n1 | 2 | 99* | 31 | -8 | 2 | 4
COc1cccc(C(=O)N2CCN(Cc3ccccn3)CC2)c1OC | -5 | 68* | 28 | -1 | -6 | 3
Cc1ccc(C)c(N2CCN(C(=O)c3cc4ccccn4n3)CC2)c1 | 24 | -9 | -2 | -4 | 44* | 49*
CC(C)Sc1nnc(SCC(=O)NCCCN2CCCC2=O)s1 | 4 | x | x | x | -4 | -4
O=[N+]([O-])c1cc(/C=N/n2c(-c3cccnc3)n[nH]c2=S)ccc1Cl | 1 | -25 | 70* | 0 | 0 | -42
C=CCNCCCOc1ccc(Cl)cc1Br | 3 | 77* | 25 | -2 | -2 | 2
O=C1C=Cc2ccccc2/C1=C/c1[nH]c(=O)[nH]c1O | -9 | -30 | 60* | x | -6 | 0
CCOc1cccc(C(=O)Nc2ccc3ccccc3c2)c1 | 2 | x | x | x | 9 | 5
C/C(CC(=O)Nc1ccccn1)=N\NC(=O)c1ccc([N+](=O)[O-])cc1Cl | 0 | x | x | x | 7 | 3
Cc1ccccc1OCC(=O)Nc1nnc(COc2ccccc2)s1 | -2 | x | x | x | -4 | 4
CCCOc1ccc(C(=O)NCCC(=O)NCCCC(=O)OCC)cc1 | 0 | -21 | x | 3 | 1 | -3
C/C(=N\OCC(=O)OCC(=O)NC(=O)c1ccccc1)c1ccc2c(c1)OCO2 | 6 | x | x | x | -1 | -1
CCc1nnc(NS(=O)(=O)c2ccc(NC(=O)c3ccc(C#N)cc3)cc2)s1 | 0 | x | x | x | 5 | 6
CC(=O)Nc1cccc(C(=O)N2CCC(n3nccc3NC(=O)CC(C)C)CC2)c1 | 3 | x | x | x | 2 | 0
COc1ccc(CNC(=O)CNC(=O)c2ccc(C(C)(C)C)cc2)cc1OC | -4 | x | x | x | 3 | 3
CCC(C)n1c(OC)nc2c1c(=O)n(C)c(=O)n2C (stereo not drawn) | 3 | -29 | -6 | -1 | 1 | 7
Cc1cc2ncn(/N=C/c3ccc(-c4ccccc4)o3)c2cc1C | -2 | 6 | 22 | -1 | 6 | 8
O=C(N/C(=C/C=C/c1ccccc1)C(=O)N1CCOCC1)c1ccccc1Br | -3 | -6 | 15 | 2 | -6 | -1
SMILES | GLD-1 RNA inh | Mcl1 Bid PPI | Mcl1 Noxa PPI | Mcl-1 Bim block | MCL1 BIM primary | Bcl-xL primary
CCN1C(=NCCc2c[nH]c3ccccc23)N[C@@H](c2ccccc2)[C@H](C(=O)OC)[C@H]1C | 7 | x | x | x | -15 | -7
O=C(Nc1nccs1)C1CC(=O)N(Cc2ccco2)C1 (stereo not drawn) | 5 | 88* | 8 | -1 | 0 | -2
CCC(C)[C@@H]1NC(=O)N(CCCN2CCCC2=O)C1=O (stereo partly drawn) | 0 | x | x | x | -1 | 4
CC1CCN(C(=O)COC(=O)Cc2ccc(Br)cc2)CC1 | -4 | x | x | x | 7 | 6
CCc1cc(=O)oc2cc3occ(-c4ccc(OC)c(F)c4)c3cc12 | -4 | 67* | 1 | -25 | -31 | -1
COc1cccc(/C=N/NC(=O)c2ccncc2)c1OC(=O)c1ccc(Br)cc1 | 27 | x | x | x | 38 | 34*
Oc1[nH]c2ccccc2c1/C=N/N1CCCCC1 | 2 | 93* | -6 | 0 | 0 | 2
Cc1ccc(NC(=O)CN2C(=O)S/C(=C\c3cccn3-c3cccc(C(=O)O)c3)C2=O)cc1C | -1 | -59 | 35 | 0 | 8 | 7
O=C(O)c1cc(-c2ccco2)nc2ccccc12 | 14 | -33 | 36 | -3 | 46* | 34*
COc1ccc(-c2csc(NC(=S)NC(=O)/C=C/c3ccco3)n2)cc1OC | 2 | 70* | 52* | -6 | -24 | 1
Nc1ccc(NC(=O)c2ccc(C(=O)Nc3ccc(N)cc3)cc2)cc1 | 0 | 62* | 23 | x | 0 | -8
CCS(=O)(=O)N1Cc2ccccc2CC1C(=O)OCC(=O)N(C(C)C)C(C)C (stereo not drawn) | -1 | -25 | 70* | 0 | 3 | 0
O=C(CSc1nnc(-c2ccncc2)n1-c1ccc(F)cc1)NC(=O)NCc1ccco1 | 2 | 0 | 63* | -4 | 6 | 1
Cc1ccc(OCC(=O)Nc2cccc(S(=O)(=O)N3CCCCCC3)c2)c([N+](=O)[O-])n1 | 0 | -29 | -14 | -1 | 2 | 3
CC(C)C(=O)Nc1ccc(NC(=O)c2ccc(COc3ccccc3)cc2)cc1 | 1 | x | x | x | 7 | 6
Cc1ccc(Cl)cc1N1CCN(C(=O)CSc2ccsc2[N+](=O)[O-])CC1 | -1 | -16 | 55* | -8 | 11 | 9
COc1ccc(NC(=O)CN(C)C(=O)CNC(=O)c2cccs2)cc1 | 0 | x | x | x | -14 | -9
N#C/C(=C\c1cccnc1)C(=O)Nc1ccccc1[N+](=O)[O-] | 24 | x | x | x | 36 | 34*
CCn1nc(C)c(NC(=O)/C=C/c2ccc(OC)c(COc3ccc(Cl)cc3Br)c2)c1C | 7 | 64* | -3 | -1 | 5 | 3
Cc1ccc(Nc2nc(N)c([N+](=O)[O-])c(N3CCOCC3)n2)cc1C | -2 | -34 | -29 | -24 | -7 | -1
O=C(N/N=C/c1c(O)n(Cc2ccccc2)c(=O)c2ccccc12)c1cccnc1 | -20 | -52 | -9 | 0 | -63 | -28
